# Reference: PubChem BioAssay (NCI)
# Compounds without any hit were thinned out: in the full panel of roughly 83,000, 20% have a hit.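 A percent growth of 40 corresponds to 60% growth inhibition; 0 means no net growth; -100 means all cells died. Active threshold: below 10.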 Values without a mark were called inactive. Calls of active or inactive are those of the source.
# Test system: TK-10 renal
# Experiment: NCI-60 one-dose screen, 48 h (100 = growth as untreated, 0 = no growth, -100 = all killed)
# Conditions: 10 µM unless noted
# Method: Growth inhibition of the TK-10 human tumor cell line is measured as a screen for anti-cancer activity. Cells are grown in 96 well plates and exposed to the test compound for 48 hours. Compounds are tested at a single concentration, which is 10^-5 M for most compounds. The reported endpoint is percent growth (GI% or GIPRCNT), where numbers from 0 - 100% represent growth inhibition, and numbers from -100% - 0 represent cell death. For example, a value of 40 represents 60% growth inhibition. A value of 0 means no net growth occurred over the course of the experiment. A value of -40 indicates 40% of cells at the beginning of the experiment died by the end of the experiment. A value of -100 means all cells are dead at the end of the experiment.
# NCI-60 Human Tumor Cell Lines Screen was performed using the standard one-dose NCI protocol, which is described in more detail at https://dtp.cancer.gov/discovery_development/nci-60/default.htm.
# Compounds with GIPRCNT values below 10 were considered active. Activity score was based on GIPRCNT using the following formula: […]
# Score is 0 for GIPRCNT values of 100 or above, 50 for GIPRCNT values of 0, and 100 for GIPRCNT values of -100.
row,SMILES,growth
1,Cc1cc(C)nc(SC2=C(Nc3cccc(Cl)c3)C(=O)N(Cc3ccccc3)C2=O)n1,97.2% [30 µM]
2,COc1cc2nc(N3CCCC3)nc(Nc3ccccc3)c2cc1OC,16.5%
3,Cc1nn(-c2ccc(F)cc2)c2ncnc(Oc3ccc(NC(=O)Nc4ccc(Cl)c(C(F)(F)F)c4)cc3)c12,104%
4,CCCOc1cc2ccccc2cc1C(=O)Nc1nc(NC)c2c(ccc3nccc32)[nH]1,-65.8% (active)
5,CN(C)S(=O)(=O)c1ccc(S(=O)(=O)Nc2cccc(Cl)c2N2CCCCC2)cc1,102%
6,COc1ccc(C(=O)COc2ccc(/C=C3\Oc4ccc(OC)cc4C3=O)cc2)cc1,119%
7,O=C(O)c1ccc(N=CC(=O)c2ccc(-c3ccccc3)cc2)cc1,96.8%
8,CC1=CC(=NN=c2cc(C)n([O-])c(C)c2)C=C(C)[N+]1=O,85.8%
9,COc1cc(-c2nc3cc(Cl)c(Cl)cc3[nH]2)ccc1OCC(=O)N=Nc1c(O)[nH]c2ccccc12,-12% (active)
10,Cc1cc2nc(NC(=O)CN3CCN(CCN4C(=O)c5cccc6cccc(c56)C4=O)CC3)sc2cc1C,95%
11,CCc1c(Nc2ccccc2C)nc(N)[nH]c1=O,105%
12,CSc1ccc(SC2c3ccc(C)cc3Oc3nc(N)c(C#N)c(N)c32)cc1 (stereo not given),-97% (active)
13,Cn1c(=O)c2c(nc3n(-c4ccc(Cl)cc4Cl)c(Sc4nc(-c5ccccc5)c(C#N)c(=O)[nH]4)cn23)n(C)c1=O,5.58% (active)
14,COc1ccc(-c2nc3ccc(-c4nc5ccc(N6CCN(c7ccc(F)cc7)CC6)cc5[nH]4)cc3[nH]2)cc1OC,133%
15,O=C1c2cc3c(cc2-c2c1c1ccc(F)cc1c(=O)n2CCCNCCO)OCO3,-18.9% (active)
16,O=C1c2cc3c(cc2-c2c1c1cc(F)c(F)cc1c(=O)n2CCCn1ccnc1)OCO3,29.8%
17,COc1ccc(/C=C/C(=O)c2ccc(O)c(CN3CCN(c4cc5c(cc4F)c(=O)c(C(=O)O)cn5C4CC4)CC3)c2)cc1,52.7%
18,COc1ccc(-c2cc(Nc3ccnc(N4CCOCC4)n3)on2)cc1,69.1%
19,Clc1ccc2nc3nc4ccc[nH]c4cc3c2c1,43.1%
20,COc1ccc(-c2nnc(SCC(=O)c3ccc(Cl)cc3)o2)cc1,95.9%

row,SMILES,growth
1,COc1ccc2[nH]cc(-c3noc(C(=O)c4cn(C)c5ccc(F)cc45)n3)c2c1,113%
2,COc1ccc(CCNc2nc3c(c(=O)n(Cc4ccc(Br)cc4)c(=O)n3C)n2C)cc1OC,111%
3,CSc1nc(Nc2cccc(NC(=O)/C(C#N)=C/c3c(Cl)cccc3Cl)c2)c(C#N)c(-c2cccc([N+](=O)[O-])c2)n1,99.6%
4,C=C1c2nc3ccccc3n2C=C(c2cccc(Cl)c2)N1Cc1ccc(OC)cc1,30.8%
5,COc1ccc(CN2c3ccccc3Sc3ccccc32)c(C(F)(F)F)c1,65.5%
6,C=CCSSc1ncnc2c1ncn2C1OC(CO)C(O)C1O (stereo not given),26%
7,Clc1ccc2c(NCCCCNc3nc(N4CCCCC4)nc4ccccc34)ccnc2c1,-59.5% (active)
8,Brc1ccc(-c2csc(Nc3ccccn3)n2)cc1,101%
9,CC(C)(C)c1cc(/C=N\NC(=O)/C=C/C=C/c2ccc3c(c2)OCO3)c(O)c(C(C)(C)C)c1,96%
10,NC(=NCCCOc1ccc(Cl)cc1)Nc1ccc(C(F)(F)F)cc1,76.1%
11,O=C(COc1cccc(/C=C2\COc3ccccc3C2=O)c1)Nc1nccs1,64.2%
12,O=C(Cn1cccc(Nc2ccccc2)c1=O)Nc1ccccc1,107%
13,CNC(=O)c1cc(Oc2ccc(NC(=O)Nc3ccc(Cl)c(OC(F)(F)F)c3)c(F)c2)ccn1,37.3%
14,CC/C=C\C[C@H](O)C/C=C1/C(=O)C=C[C@@]1(C)C/C=C\CCCC(=O)OC,95.9%
15,CC1(C)CC[C@]2(C(=O)Nc3ccccn3)CC[C@]3(C)C(=CC[C@@H]4[C@@]5(C)C/C(=C/c6cccnc6)C(=O)C(C)(C)[C@@H]5CC[C@]43C)[C@H]2C1,68.9%
16,N=C(N)c1ccc(-c2ccc(-c3ccc4ccccc4c3)s2)s1,19%
17,COc1ccc2c(c1)C(=O)/C(=C/c1ccccn1)CC2,55.7%
18,COc1cccc(-c2nc3sccn3c2-c2ccnc(NCCCNS(=O)(=O)c3c(Cl)cccc3Cl)c2)c1,100%
19,COc1ccc(C2CC(c3ccc(Cl)cc3)=NN2/C=C2\SC(=S)N(NC(=O)Cc3ccccc3Nc3c(Cl)cccc3Cl)C2=O)cc1 (stereo not given),52.9%
20,O=C(N(c1ccccc1)c1ccccc1)n1ccc2nc(Cl)nc(Cl)c21,73.7%
